In PubChem BioAssay (NCI):
This is part of a sample that, as a whole, favours compounds with a hit. Of some 83,000 tested, about 20% had one in any assay.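 The endpoint reported here, percent growth, reads 100 for growth as untreated, 0 for no net growth and -100 for all cells dead.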 Values without a mark were called inactive. Calls of active or inactive are those of the source. How the source made its calls: active means growth percent below 10; inactive means the rest.

Key:
Test in all cases: NCI-60 one-dose screen, 48 h (100 = growth as untreated, 0 = no growth, -100 = all killed)
Settings in all cases: 10 µM unless noted
[1] = system: T-47D breast
[2] = system: BT-549 breast
[3] = system: MDA-MB-435 melanoma
[4] = system: SW-620 colon
[5] = system: MCF7 breast
[6] = system: HCT-116 colon
[7] = system: HCC-2998 colon
[8] = system: KM12 colon

SMILES | growth [1] | growth [2] | growth [3] | growth [4] | growth [5] | growth [6] | growth [7] | growth [8]
C=C1CC[C@@H]2[C@](C)(COC(C)=O)[C@H](OC(C)=O)CC[C@@]2(C)[C@@H]1CC(Nc1ccc(S(=O)(=O)NC(C)=O)cc1)C1=CCOC1=O (stereo partly drawn) | -3.67% (active) | -62.6% (active) | -38.8% (active) | -65.6% (active) | -33.6% (active) | -63.9% (active) | -12.7% (active) | -34% (active)
O=C1/C=C/[C@@H](O)[C@@H]2C[C@@H](O)C[C@H]2/C=C/CCC[C@H](CCO)O1 | -17.8% (active) | 8.06% (active) | 9.98% (active) | -46% (active) | -17.1% (active) | -62.5% (active) | 1.71% (active) | -54.3% (active)
C=C(C)[C@@H]1CC[C@]2(C(=O)N3CCN(C)CC3)CC[C@]3(C)[C@H](CC[C@@H]4[C@@]5(C)CC[C@H](OC(=O)c6ccccc6C(=O)O)C(C)(C)[C@@H]5CC[C@]43C)[C@@H]12 | 102% | 111% | 99.3% | 101% | 96.4% | 90.8% | 106% | 106%
Cn1cc(-c2nn3cc(-c4cccs4)nc3s2)c2cc(F)ccc21 | 45% | 43.1% | -43.4% (active) | 12.4% | 21.4% | 14.2% | 66.8% | 22.2%
CC(=C(c1ccc(OCCN2CCCCC2)cc1)c1ccc(OCCN2CCCCC2)cc1)c1ccc(Cl)cc1 | -72.6% (active) | -87% (active) | -96.6% (active) | -84.8% (active) | -85.4% (active) | -88.9% (active) | -93.4% (active) | -84.9% (active)
O=C(O)[C@@H](Cc1ccc2ccccc2c1)NC(=O)n1c2ccccc2c2ccccc21 | 70.7% | 11.3% | -53% (active) | 27.3% | 17.1% | 9.76% (active) | 21.4% | 18.5%
CCCn1cnc2c(c1=N)C(c1ccc(F)cc1)c1sc3c(F)cccc3c1O2 (stereo not drawn) | 53.9% | 63.9% | -35.6% (active) | 25.1% | 15.1% | 36.3% | 76.9% | 36.1%
COc1cc(OC)c(/C=C/C(=O)c2c(O)cc(OC)c(C3CCN(C)CC3)c2OC)c(OC)c1 | -74.5% (active) | -6.55% (active) | -87.9% (active) | -83.8% (active) | -86.1% (active) | -100% (active) | -94.5% (active) | -62% (active)
O=C(Nc1ccc(Br)cc1)C1=NCCCCN1 | 71.3% | 87.5% | 75.3% | 67.3% | 81% | 80.2% | 106% | 75.6%
C=C(C)[C@@H]1CC[C@]2(C(N)=O)CC[C@]3(C)[C@H](CC[C@@H]4[C@@]5(C)CC[C@H](OCCC#N)C(C)(C)[C@@H]5CC[C@]43C)[C@@H]12 | 72.3% | 97.8% | 89.1% | 87% | 86.7% | 91% | 110% | 89.2%
Cc1c(CN)cc(-c2ccc(Cl)cc2)n1-c1ccccc1 | 52.5% | 74.9% | 97.1% | 89.4% | 75.1% | 67.3% | 107% | 99.9%
Cc1ccc(CNc2ccc3nc(CCC(C)C)[nH]c3c2)cc1 | 84.4% | 93.4% | 97.2% | 91.9% | 89.2% | 80.4% | 111% | 96.2%
Cc1nc2c(c(=O)[nH]1)C(c1ccccc1)c1ccc3ccccc3c1O2 (stereo not drawn) | 39.1% | 34.1% | -16.2% (active) | 20.9% | 11.4% | 21.3% | 56.6% | 26.2%
O=C(Nc1ncc(Cc2ccccc2)s1)c1ccc2c(c1)OCCCO2 | 18.1% | 48.8% | -34.2% (active) | 38.1% | 16.1% | 23% | 22% | 16.4%
CCN1C(=O)N(CC)C2C1NC(=S)N2/N=C/c1ccc(OC)cc1 (stereo not drawn) | 49.8% | 59.4% | -13.7% (active) | 25.6% | 22.5% | 24.7% | 67.8% | 31.2%
CCN1CCN(c2cc(C)nc(N(CCNc3ccnc4cc(Cl)ccc34)Cc3ccc4c(c3)OCO4)n2)CC1 | -62.1% (active) | 36.4% | -66.3% (active) | 0.855% (active) | -37.3% (active) | -23.2% (active) | -46% (active) | 5.74% (active)
Cc1c(CC(=S)N2CCOCC2)nnn1-c1cccc(C(F)(F)F)c1 | 103% | 112% | 103% | 99.9% | 104% | 102% | 119% | 105%
O=C(CCSc1nnc2n(Cc3ccccc3)c(=O)c3c4c(sc3n12)CCCC4)N1CCN(c2ccccc2)CC1 | 101% | 99.5% | 91.2% | 101% | 98.4% | 100% | 96.5% | 92.9%
Cc1ccc(C(=O)Nc2cccc(C#Cc3cccc4[nH]nc(N)c34)c2)cc1C(F)(F)F | 46.3% | 86.6% | 62.4% | 65.4% | 59.8% | 25.2% | 51% | 64.3%
CS(=O)(=O)c1ccc(NC(=O)c2ccccc2)nc1 | 98.9% | 105% | 111% | 100% | 101% | 95.3% | 107% | 107%
Cc1ccc(/C=C/C(=O)c2ccc(-n3cc(CN4CCN(c5cc6c(cc5F)c(=O)c(C(=O)O)cn6C5CC5)CC4)nn3)cc2)cc1 | 86.7% | 73.7% | 77.4% | 98.4% | 59.2% | 8.04% (active) | 92.4% | 84.1%
CCN1CCN(CCNc2nccc(-c3c(-c4ccc(F)c(OC)c4)nc4sccn34)n2)S1(=O)=O | 87.3% | 93.2% | 26.6% | 87.4% | 50% | 44.5% | 89% | 74.2%
C=CCOC(=O)C1=C(C)N(CC)C(=O)NC1c1c(Cl)n(C)c2ccccc12 (stereo not drawn) | 91% | 102% | 98.1% | 101% | 98.7% | 90% | 91.2% | 85.7%
CCCCCCCCCCCCCOC(=O)c1c(C)[nH]c(/C=C2\N=C(c3ccc[nH]3)C=C2OC)c1C | 27.2% | 51.5% | 19.2% | 3.08% (active) | 12.2% | 11.3% | 22.8% | 12.7%
O=C(/C=C/C12c3ccccc3C(c3ccccc31)C1C(=O)NC(=O)C12)c1ccc(Br)cc1 (stereo not drawn) | 36.8% | 46.1% | 18.5% | 15.3% | 10.1% | 26.6% | 95.3% | 55.5%
COc1cc(-c2nc3c(ncc4ccc(=O)n(-c5ccccc5)c43)s2)cc(OC)c1OC | 37.9% | 61.8% | 81% | 89.4% | 55.1% | 79.6% | 85% | 79.3%
CN1CCN(Cc2ccc(NC(=O)c3cncc(C#Cc4cnc(N)c5ncccc45)c3)cc2C(F)(F)F)CC1 | 35.9% | 34.1% | -64.7% (active) | -16.9% (active) | -74.2% (active) | -63.8% (active) | 16.3% | 5.04% (active)
CC1C(/C=N/NC(N)=S)C(C#N)(C#N)C1(C#N)C#N (stereo not drawn) | 84.6% | 110% | 98.3% | 95.8% | 97.1% | 105% | 105% | 97%
COc1cc(NC(=O)c2cncnc2Nc2ccc3c(ccn3Cc3ccccn3)c2)cc(OC)c1 | 45.3% | 34.9% | -6.69% (active) | 23.6% | 31.2% | – | 67.8% | 33.7%
COc1cc(/C=N/Nc2ccc(Br)cc2)cc(OC)c1OC | 30.8% | 95.1% | 39.5% | 46.8% | 51% | – | 45.7% | 16.3%
